A selection: hits, their analogues and other compounds. The true share with any hit is near 4.3%.
Autofluor counter – counter-screen for toxin protease inhibitors: compound fluorescence; fluorescence intensity (concentration not given with the values); compound autofluorescence counterscreen, microsphere flow cytometry; active compounds read high; AID 624483; hit rate 3.1% among 360,000; in the data active means fluorescence intensity above about 16000; inconclusive means no clear call, values can overlap the other calls
BoNT F protease – blocks Botulinum neurotoxin F light chain protease; inhibition, % at 10 µM; hit rate 0.22% among 360,000; Multiplex microsphere protease cleavage assay, flow cytometry; in the data active means inhibition above about 35%, passing the limit was not always enough; inconclusive means no clear call, values can overlap the other calls; further: plate controls were buffer without enzyme for full effect and enzyme alone for no effect
Anthrax LF prot – blocks Bacillus anthracis lethal factor protease | multiplex microsphere protease cleavage assay, LF | inhibition, % at 10 µM | hit rate 0.12% among 360,000 | AID 588501 | P15917; further: plate controls were buffer without enzyme for full effect and enzyme alone for no effect
BoNT A protease – blocks Botulinum neurotoxin A light chain protease. multiplex microsphere protease substrate cleavage, flow cytometry. inhibition, % at 10 µM. hit rate 0.17% among 360,000; further: plate controls were buffer without enzyme for full effect and enzyme alone for no effect
PfHsp40 yeast – compounds rescuing yeast from Plasmodium falciparum HSP40 toxicity. S. cerevisiae expressing PfHsp40, growth rescue, ATP luminescence. growth rescue, % at 12.5 µM. hit rate 0.68% among 340,000; in the data active means growth rescue above about 28%, passing the limit was not always enough; inconclusive means no clear call, values can overlap the other calls;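 further: yeast W303a lacking pdr1 and pdr3 grown in galactose medium; growth measured after three days at 30 °C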
MazF activator – increases E. coli MazEF RNase cleavage of RNA; FAM/BHQ RNA-DNA oligo cleavage fluorescence, 5 h; activation, % at 20 µM; AID 504720; hit rate 0.32% among 350,000; P0AE70; in the data active means activation above about 50%
Target sequence (P0AE70 whole entry, looked up): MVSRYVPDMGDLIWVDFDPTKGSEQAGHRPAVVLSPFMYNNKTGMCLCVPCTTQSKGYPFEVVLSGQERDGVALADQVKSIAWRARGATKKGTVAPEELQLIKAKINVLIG
* marks the source's active call; other numbers are inactive results; ? = inconclusive; nt = no result shown. Unless noted, no stated cut-off is given here; in the data, active means inhibition above about 30%; inconclusive means no clear call, values can overlap the other calls; inactive means below that.

SMILES | Autofluor counter | BoNT F protease | Anthrax LF prot | BoNT A protease | PfHsp40 yeast | MazF activator
COCCCn1c(=O)/c(=C\c2ccccc2OC(F)F)s/c1=C(/C#N)C(=O)NC(C)C | 3384 | 3.8 | 0.4 | 0.0 | -1.3 | 303.4*
CCN(Cc1ccccc1)C(=O)Cn1cnc2c1c(=O)n(C)c(=O)n2C | 20794* | -4.1 | 2.4 | ? | 0.3 | -8.7
O=C(NCC1CCCO1)c1nn2c(C(F)(F)F)cc(-c3cc(Br)cs3)nc2c1Br (stereo not drawn) | 5866 | 4.0 | 0.8 | 2.8 | 1.8 | 71.0*
Cc1ccc(NC(=O)Cn2c([N+](=O)[O-])cnc2C)cc1 | 4234 | -3.2 | -4.4 | 0.5 | -1.1 | 2.2
Cc1nc(SCC(=O)NNC(=O)c2ccc(F)cc2)c2ccccc2n1 | 3160 | -2.5 | 4.3 | -0.6 | 0.0 | 9.2
C/C(=N\NC(=S)NCc1ccccc1)c1cccc(Br)c1 | 4100 | -3.7 | -1.2 | -1.0 | 135.6* | -1.9
N#C/C(=C/c1ccc(N2CCOCC2)o1)c1nc2ccccc2[nH]1 | 11009 | 125.5* | -1.4 | -4.6 | -0.8 | 428.0*
CC(C)=CC(=O)Nc1ccccc1Br | 17220* | -5.0 | -3.9 | -4.5 | -0.1 | 0.0
O=C(NCCN1CCN(c2ccccc2)CC1)c1ccc2c(c1)[nH]c(=S)n1c3ccccc3nc21 | 3861 | -2.6 | -2.0 | 0.0 | 0.7 | -6.5
COc1ccc(C(=O)c2c(C(F)(F)F)oc3c2C(=O)c2ccccc2C3=O)cc1OC | 2204 | -8.6 | -4.0 | -0.4 | 60.4* | 1.8
CS(=O)(=O)N(CC(=O)N1CCc2ccccc2C1)c1ccccc1F | nt | nt | nt | nt | nt | -1.9
CC(C)Oc1cccc(C(=O)C2CCCN(C(=O)c3cncs3)C2)c1 (stereo not drawn) | 4360 | 1.2 | -0.6 | 2.4 | 0.7 | 9.4
Cc1ccc(C(=O)Nc2c3c(nn2C(C)(C)C)CS(=O)(=O)C3)cc1C | 20652* | -1.7 | -0.7 | -1.9 | 3.4 | -2.2
O=C1CC2(CCN(C(=O)c3c(F)cccc3F)CC2)Oc2ccccc21 | 5677 | 8.3 | 9.7 | 1.5 | -1.3 | 0.9
CC1CN(C2CCN(C(=O)c3ccccc3)CC2)CC(C)O1 (stereo not drawn) | 16799* | 1.1 | -2.2 | -0.3 | 2.7 | 4.1
Cc1cc(C)cc(N2CC(C(=O)NC3CCCCC3)CC2=O)c1 (stereo not drawn) | 4364 | 1.4 | 0.0 | 0.4 | -1.4 | -4.1
Cn1nnnc1SCCNC(=O)C1CCC(=O)N(Cc2ccc(Cl)cc2)C1 (stereo not drawn) | 4283 | 12.8 | -1.9 | -1.2 | 0.1 | 2.2
Cn1c(SCC(=O)N2c3ccccc3Sc3ccc(Cl)cc32)nnc1-c1ccco1 | 10539 | 0.6 | -0.2 | -0.2 | 36.2* | -8.8
N#Cc1c2n(c3c(=O)n(Cc4ccccc4)cnc13)CCCC2 | 17920* | -6.9 | -2.5 | -4.7 | 0.0 | 0.3
O=Nc1c2cc3ccccc3[nH]c-2c2ccccc12 | 3450 | -7.5 | -5.4 | -0.1 | 54.1* | 16.1
COc1ccc(S(=O)(=O)NCc2ccccn2)cc1OC | 4017 | ? | 2.5 | -2.1 | -0.3 | 9.7
CCn1c(/C=C/c2c(C)n(CC)c3ccccc23)nc2ccccc2c1=O | 2315 | 15.1 | 6.7 | 1.5 | -0.3 | 70.5*
Cc1csc2nc(O)c(C(=O)NCCCN3CCCC3=O)c(=O)n12 | 6142 | -11.0 | 1.3 | -0.1 | -0.4 | -1.2
Cc1cccc(NC(=O)CSc2cc(C)c(C#N)c3nc4ccccc4n23)c1 | 4202 | -0.1 | 4.1 | 0.0 | 0.7 | -15.1
COc1ccc(CC(=O)Nc2ccc(S(=O)(=O)N3CCC(C)CC3)cc2)c(OC)c1 | 4356 | 7.2 | -4.3 | 1.0 | 16.8 | 0.5
SMILES | Autofluor counter | BoNT F protease | Anthrax LF prot | BoNT A protease | PfHsp40 yeast | MazF activator
O=S(c1ccccc1O)S(=O)c1ccccc1O (stereo not drawn) | 4128 | 3.6 | -3.6 | 0.3 | 144.0* | -6.9
CCOc1ccccc1NC(=O)c1ccc2c(O)c(S(=O)(=O)c3ccccc3)c(=O)[nH]c2c1 | 3428 | -3.2 | -1.0 | -0.1 | nt | 3.7
COc1ccc(C(=O)N2CCCC2)cc1S(=O)(=O)N1CCOCC1 | 20709* | -2.4 | 2.2 | 0.3 | 0.1 | -0.1
O=C(Nc1ccc(CN2CCCCC2)cc1)c1ccc2c(c1)OCO2 | 20600* | -0.7 | 0.9 | -0.2 | -0.1 | 6.8
COC(=O)c1ccccc1NC(=O)N1CCN(C/C=C/c2ccccc2)CC1 | 20603* | -2.0 | -1.7 | 0.4 | -0.5 | -3.4
O=C(OCC(=O)c1c[nH]c2ccccc12)c1cncc(Br)c1 | 4518 | -0.7 | 0.4 | 1.1 | -0.5 | 3.8
NNC(=O)c1ccc2nc(-c3ccc(Br)cc3)cn2c1 | 4347 | -4.2 | -7.3 | -0.5 | 71.1* | -1.3
CCCCOc1ncnc2c1[nH]c1ccc(OCC)cc12 | 18958* | 1.3 | -0.5 | 1.5 | 0.8 | -4.1
CCCCNC(=O)C1(C)CCC(=O)N1CCc1c[nH]c2ccccc12 (stereo not drawn) | 6648 | -1.8 | 0.5 | -0.5 | nt | nt
COc1ccc(N/C=C2/CCCCC2=O)cc1 | 21936* | -3.7 | -0.9 | 0.1 | 0.0 | -0.3
COc1ccc2c(c1)[nH]c1c(=O)n(CC3CCCO3)cnc12 (stereo not drawn) | 17272* | -2.5 | -2.4 | -1.9 | -0.9 | -5.2
Cn1c(=O)c2c(nc(SCC(=O)NC34CC5CC(CC(C5)C3)C4)n2C)n(C)c1=O | 23851* | -3.2 | 0.3 | -1.4 | -2.3 | -9.3
COC(=O)c1ccccc1N=Nc1c(C)noc1C | 3984 | ? | 33.6* | 3.4 | 0.5 | 7.6
CC(C)(C)c1ccc(OCC(=O)NCC(c2cccs2)N2CCOCC2)cc1 (stereo not drawn) | 5897 | 1.9 | -2.0 | 1.7 | -0.3 | 1.7
Cc1nn(C)c(C)c1CNC(=O)Nc1cccc(Cl)c1C | 3556 | 4.8 | -0.6 | -0.7 | -0.9 | -4.5
Cc1c(C(=O)Nc2ccccc2)sc2nc(-c3ccccc3)cn12 | 23471* | -1.2 | -1.5 | -1.2 | -0.2 | -12.7
COc1cc(C(=O)N[C@H](C(=O)Nc2nnc(C3CC3)s2)C(C)C)cc(OC)c1OC | 4216 | -2.9 | -0.6 | 1.1 | -1.0 | -0.1
C[C@H](N)c1nnc(SCC(=O)c2ccc(Cl)cc2)o1 | 16731* | -0.8 | 1.3 | -1.1 | 1.2 | 0.4
CCCC(=O)Oc1ccc(C2NC(=O)c3ccccc3O2)cc1 (stereo not drawn) | nt | nt | nt | nt | 0.6 | 1.5
CC(=O)c1ccc(N2CCN(C(=O)c3cc4c(C)nc5ccccc5c4o3)CC2)cc1 | 5852 | 1.2 | -1.2 | 0.3 | 17.5 | 55.9*
CCOC(=O)NCc1ccc2[nH]c(C)cc2c1 | 3699 | -19.6 | 16.2 | 25.1 | 0.0 | 1.3
COC(=O)Oc1ccc(/C=N/NC(=O)CSCc2ccccc2Br)cc1OC | 2416 | -0.5 | 0.2 | -0.2 | 0.8 | -0.8
COc1ccc(NC(=O)CNC(c2ccccc2)c2ccccc2)cc1Cl | 4121 | -23.9 | 4.0 | -3.2 | -0.3 | 15.0
CCOc1ccc(CCNC(=O)CN(C)S(=O)(=O)c2ccc3c(c2)CCC(=O)N3)cc1OCC | 23279* | -2.5 | -2.0 | -2.0 | 1.7 | -6.3
